The results in this text go back to PubChem BioAssay (NCATS).

Records with an inconclusive call do not appear. A call without a number means that no potency is given here. The source made the active and inactive calls. Calls come from the whole dose curve; as a rule, active = well fitted curve in the direction sought with a large enough effect; inconclusive = small, poorly fitted or top-dose-only effect, or another doubt; inactive = no such curve, though single readings can be large or run the other way.
Potency is the fitted concentration of half-maximal effect.

The first assay is described as follows: qHTS for differential inhibitors of proliferation of Plasmodium falciparum line GB4 (AID 1816).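 Note: parasite growth measured after 72 h incubation.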 To be noted: Potency: Plasmodium falciparum GB4 proliferation inhibition; series mostly up to 28.7 µM. (qHTS replaces the single test concentration by a dilution series.)
`CC(N)=NCCCC(N)C(=O)O` (stereo unspecified): the Potency result is “inactive”.
For `Cc1cn([C@H]2C[C@@H](N=[N+]=[N-])[C@@H](CO)O2)c(=O)[nH]c1=O`, the Potency result was “inactive”.
Same read-out and setting: to `CN=C(N)NCCCC(N)C(=O)O` (stereo unspecified) belongs “inactive”; to `COc1c2c(nc3ccccc13)OC(C(C)(O)CO)C2` (stereo unspecified), “inactive”; to `CC(C)C1NC(=O)[C@H](CCCCN)NC(=O)[C@@H](Cc2c[nH]c3ccccc23)NC(=O)[C@H](Cc2ccc(O)cc2)NC(=O)[C@H](C)N(C)C(=O)[C@H](Cc2ccccc2)NC1=O` (stereo partly specified), “inactive”.
For the compound `NCCC(=O)NCCc1cnc[nH]1`, the Potency result is “inactive”.
Regarding `O=C(Cc1ccc(Cl)c(Cl)c1)OCCN1CCCC1`, the Potency result was “inactive”.
As to `NC(=O)C1=CN(C2OC(COP(=O)(O)OP(=O)(O)OC[C@H]3O[C@@H](n4cnc5c(N)ncnc54)[C@H](OP(=O)(O)O)[C@H]3O)C(O)C2O)C=CC1` (stereo partly specified), the Potency entry was “inactive”.
As for `OC[C@H]1O[C@@H](n2cnc3c(NCCc4ccccc4)ncnc32)[C@H](O)[C@H]1O`, the Potency entry is “inactive”.
In the case of `CCCCCCCCCCCCCCC/C=C/[C@@H](O)[C@H](NC(=O)CCCCCCCCCCCCC)OC` (tested in a mixture with another compound), the Potency result was “inactive”.
Consider `CNc1ncnc2c1ncn2[C@@H]1O[C@H](CO)[C@H](O)[C@H]1O`, for which the Potency entry was “inactive”.
`NCCNC(=O)c1ccc(Cl)cc1`: the Potency result was “inactive”.
On the same count and under the same terms, to `NC(=NCCC[C@H](N)C(=O)O)NO` belongs “inactive”.
On the same count and under the same terms, to `OC[C@H]1O[C@@H](n2cnc3c(Nc4ccccc4)ncnc32)[C@H](O)[C@H]1O` belongs “inactive”; to `N[C@H](Cc1ccc(O)c(O)c1)C(=O)O`, “inactive”.
With `NC(=S)c1ccc[n+]([C@@H]2O[C@@H](COP(=O)([O-])OP(=O)(O)OC[C@H]3O[C@@H](n4cnc5c(N)ncnc54)[C@H](OP(=O)(O)O)[C@H]3O)C(O)C2O)c1` (stereo partly specified), the Potency entry is “inactive”.
On the same count and under the same terms, for `O=C(O)CC[C@H](NC(=O)c1ccccc1C(=O)O)C(=O)O` the value was “inactive”.
Consider `NCC1OC(O[C@@H]2[C@H](O)[C@@H](OC3C(O)C(N)CC(N)C3OC3OC(CO)C(O)C(O)C3N)O[C@@H]2CO)C(N)C(O)C1O` (stereo partly specified), for which the Potency result is “inactive”.
Still for that read-out and setting: to `COc1cc(=O)n(C)c2c(OCC(O)C(C)(C)O)cccc12` (stereo unspecified) belongs “inactive”.
On the same count and under the same terms, to `C[C@]12CCC(=O)C=C1CC[C@@H]1C2[C@@H](O)C[C@@]2(C)[C@H]1CC[C@]2(O)C(=O)CO` (stereo partly specified) belongs “inactive”; to `CN1C(=O)CCC1c1cccnc1` (stereo unspecified), “inactive”; to `CC(=O)O[C@H]1C[C@@H]2CCC3C(CC[C@@]4(C)[C@H]3C[C@H]([N+]3(C)CCCCC3)[C@@H]4OC(C)=O)[C@@]2(C)C[C@@H]1[N+]1(C)CCCCC1` (stereo partly specified), “inactive”.
For `N=C(N)SCCc1cccc(CCSC(=N)N)c1`, the Potency is 2.24 µM (active).

A further assay in a line: qHTS for differential inhibitors of proliferation of Plasmodium falciparum line 3D7 (AID 1876). As to conditions: P. falciparum 3D7 proliferation inhibition; series mostly up to 28.7 µM.
On to `CC(N)=NCCCC(N)C(=O)O` (stereo unspecified), for which the Potency result was “inactive”.
`Cc1cn([C@H]2C[C@@H](N=[N+]=[N-])[C@@H](CO)O2)c(=O)[nH]c1=O`: the Potency entry was “inactive”.
As to `CN=C(N)NCCCC(N)C(=O)O` (stereo unspecified), the Potency entry is “inactive”.
Consider `COc1c2c(nc3ccccc13)OC(C(C)(O)CO)C2` (stereo unspecified), for which the Potency entry was “inactive”.
In the case of `CN1C2CC(OC(=O)C(CO)c3ccccc3)CC1C1OC12` (stereo unspecified), the Potency entry is “inactive”.
The same measure, in the same setting: for `CC(C)C1NC(=O)[C@H](CCCCN)NC(=O)[C@@H](Cc2c[nH]c3ccccc23)NC(=O)[C@H](Cc2ccc(O)cc2)NC(=O)[C@H](C)N(C)C(=O)[C@H](Cc2ccccc2)NC1=O` (stereo partly specified) the value was “inactive”; for `NCCC(=O)NCCc1cnc[nH]1`, “inactive”.
Same read-out and setting: to `O=C(Cc1ccc(Cl)c(Cl)c1)OCCN1CCCC1` belongs “inactive”.
Consider `Cc1ccccc1N1CCN(S(=O)(=O)C[C@]23CCC(CC2NC(=O)[C@@H](N)CCS(C)(=O)=O)C3(C)C)CC1` (stereo partly specified), for which the Potency result was “inactive”.
`NC(=O)C1=CN(C2OC(COP(=O)(O)OP(=O)(O)OC[C@H]3O[C@@H](n4cnc5c(N)ncnc54)[C@H](OP(=O)(O)O)[C@H]3O)C(O)C2O)C=CC1` (stereo partly specified): the Potency result is “inactive”.
Turning to `OC[C@H]1O[C@@H](n2cnc3c(NCCc4ccccc4)ncnc32)[C@H](O)[C@H]1O`, the Potency result was “inactive”.
The same measure, in the same setting: to `CCCCCCCCCCCCCCC/C=C/[C@@H](O)[C@H](NC(=O)CCCCCCCCCCCCC)OC` (tested in a mixture with another compound) belongs “inactive”; to `CNc1ncnc2c1ncn2[C@@H]1O[C@H](CO)[C@H](O)[C@H]1O`, “inactive”.
On the same count and under the same terms, for `NCCNC(=O)c1ccc(Cl)cc1` the value was “inactive”; for `NC(=NCCC[C@H](N)C(=O)O)NO`, “inactive”; for `OC[C@H]1O[C@@H](n2cnc3c(Nc4ccccc4)ncnc32)[C@H](O)[C@H]1O`, “inactive”.
In the case of `N[C@H](Cc1ccc(O)c(O)c1)C(=O)O`, the Potency entry was “inactive”.
On to `NC(=S)c1ccc[n+]([C@@H]2O[C@@H](COP(=O)([O-])OP(=O)(O)OC[C@H]3O[C@@H](n4cnc5c(N)ncnc54)[C@H](OP(=O)(O)O)[C@H]3O)C(O)C2O)c1` (stereo partly specified), for which the Potency result was “inactive”.
Same read-out and setting: to `O=C(O)CC[C@H](NC(=O)c1ccccc1C(=O)O)C(=O)O` belongs “inactive”.
The same measure, in the same setting: for `NCC1OC(O[C@@H]2[C@H](O)[C@@H](OC3C(O)C(N)CC(N)C3OC3OC(CO)C(O)C(O)C3N)O[C@@H]2CO)C(N)C(O)C1O` (stereo partly specified) the value was “inactive”; for `COc1cc(=O)n(C)c2c(OCC(O)C(C)(C)O)cccc12` (stereo unspecified), “inactive”.
On the same count and under the same terms, for `C[C@]12CCC(=O)C=C1CC[C@@H]1C2[C@@H](O)C[C@@]2(C)[C@H]1CC[C@]2(O)C(=O)CO` (stereo partly specified) the value was “inactive”; for `N=C(N)SCCc1cccc(CCSC(=N)N)c1`, 3.16 µM (active).
